This is one part of a sample in which hits are shown more often than they occur.
FECH inh = human FECH heme synthesis enzyme inhibition; P22830; purified FECH, Ni-mesoporphyrin absorbance 550 nm; calls only at 10 µM (by protocol); 3.3% of 20,000 active;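 active = enzyme reaction rate more than 3 SD below the solvent-only control wells on the same plate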;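 note: lower slope than DMSO wells means FECH inhibition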
Target sequence (P22830 whole entry, looked up): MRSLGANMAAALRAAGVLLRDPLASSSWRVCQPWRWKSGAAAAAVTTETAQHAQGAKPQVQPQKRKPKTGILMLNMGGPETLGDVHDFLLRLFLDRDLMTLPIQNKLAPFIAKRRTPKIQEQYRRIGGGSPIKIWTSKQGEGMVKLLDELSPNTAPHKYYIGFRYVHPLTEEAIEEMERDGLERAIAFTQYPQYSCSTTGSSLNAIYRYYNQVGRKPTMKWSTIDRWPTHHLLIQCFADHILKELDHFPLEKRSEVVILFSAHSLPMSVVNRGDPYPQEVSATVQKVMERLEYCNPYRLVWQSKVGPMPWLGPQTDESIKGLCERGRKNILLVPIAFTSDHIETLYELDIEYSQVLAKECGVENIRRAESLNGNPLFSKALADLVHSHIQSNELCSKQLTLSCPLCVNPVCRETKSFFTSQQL
Of the large screens only hits and unclear results are named; the others gave an inactive call.

Cc1ccc(Cl)cc1NC(=O)CN1CCCN(Cc2ccccc2Cl)S1(=O)=O	FECH inh active
CC(C)c1cc(C2CCN(C(=O)CCn3cnc4ccccc4c3=O)CC2)[nH]n1	none
Cc1ccc(CN2CCCN(Cc3c(C)cc(C)cc3C)S2(=O)=O)cc1	none
O=C(Nc1cccnc1)C1CCN(c2ncnc3c2nc2n3CCCCC2)CC1	none
Cc1nc(CN2CCN(C(=O)CSc3nnc(C)s3)CC2)no1	none
CCC(C(=O)Nc1ccc(Nc2nc(C)cc(N(C)C)n2)cc1)c1ccccc1 (stereo unspecified)	FECH inh active
CC(C)Cc1ccc(S(=O)(=O)NCCn2c(C(F)(F)F)nc3cccnc32)cc1	none
COC(=O)c1cccc(-c2nc(CC3CCN(C)CC3)no2)c1	none
Cc1n[nH]c(C)c1Cc1n[nH]c(=O)n1CC1CCCCC1	none
CCC(=O)Nc1cccc(C(=O)NCc2sc(C)nc2CC)c1	FECH inh active
CCOc1ccc(N(Cc2nc3nc(C)cc(C)n3n2)C(=O)C(C)(C)C)cc1	none
CCC(=O)Nc1nc2n(n1)C(c1ccccc1)C=C(c1ccccc1)N2 (stereo unspecified)	FECH inh active
O=C(CN1c2ccc(Br)cc2-c2ccccc2S1(=O)=O)NCc1ccccn1	FECH inh active
O=C1CC2(CCN(C(=O)c3cn[nH]n3)C2)Oc2ccccc21 (stereo unspecified)	none
O=C(Cn1c(=O)oc2ccccc21)NCc1nncn1C1CCCCC1	none
C=C(C)COc1ccc(C(=O)N2[C@@H]3CC[C@H]2CC(O)C3)cc1 (stereo partly specified)	none
Cc1ccc(CN2CCCN(CC(=O)Nc3c(C)cc(C)cc3C)S2(=O)=O)cc1	FECH inh active
COc1ccc(CNC(=O)C2CCCN2c2nnc(N3CCCC3=O)s2)cc1OC (stereo unspecified)	FECH inh active
COc1ccc(NC(=O)C2CCN(c3ccc(-c4ccc(C)cc4)nn3)CC2)cc1	none
Cc1ccc(CN2CCCN(CC(=O)NCc3ccccc3)S2(=O)=O)cc1	FECH inh active
CCOc1ccccc1CN(C(=O)c1cn(CC)c2nc(C)ccc2c1=O)C1CC1	none
C=CC[C@@H]1CC=C[C@@H](c2ccccc2)N1C(=O)c1ccn(CC)n1	none
Cc1cccc(-n2c(CN3CCN(S(=O)(=O)c4cc(C)c(C)cc4C)CC3)nc3cccnc32)c1	none
Cc1ccc(C2=CC(c3ccc(F)cc3)n3nc(NS(=O)(=O)c4ccccc4)nc3N2)cc1 (stereo unspecified)	none
CCOc1ccccc1CN(C(=O)c1cn2cc(Cl)ccc2n1)C1CC1	FECH inh active
CCN1C(SCC(=O)Nc2cc(C)ccc2OC)=NS(=O)(=O)c2ccccc21	FECH inh active
C/C=C/Cc1nnc(C(=O)N2CCCC(CO)(CC(C)C)C2)o1 (stereo unspecified)	none
Cc1ccc(C)c(NC(=O)CN2CCCN(Cc3cccc(F)c3)S2(=O)=O)c1	none
O=C(NCCN1CCCc2ccccc21)C1CCCN1c1nnc(N2CCCC2=O)s1 (stereo unspecified)	none
COc1ccc(OC)c(Nc2c(-c3ccc4c(c3)CCCC4)c(=O)c2=O)c1	none
O=C(CCN1CCC(CCn2cccn2)CC1)Nc1nccs1	none
CCN1C(SCC(=O)Nc2ccc(F)c(Cl)c2)=NS(=O)(=O)c2ccccc21	FECH inh active
Cc1ccc(CNC(=O)CN2CCCN(Cc3cccc(C)c3)S2(=O)=O)cc1	none
Cc1cccc(NC(=O)Nc2c(C)nc3nc[nH]n3c2=O)c1	none
COc1cccnc1C(=O)N1CCC(N2CCCC(C(=O)NC3CC3)C2)CC1 (stereo unspecified)	none
CSc1ncc(CNC(=O)c2ccccc2C2CCNC2)n1C (stereo unspecified)	none
CCOC(=O)c1ccccc1NC(=O)CN1CCN(Cc2ccccc2C)S1(=O)=O	none
Cc1cc(Nc2cc(Cl)ccc2C)n2nc(-c3cccnc3)nc2n1	none
Cc1ccc(NCc2cc(=O)n3[nH]c(NCc4ccccc4)nc3n2)cc1	none
CC1CCCCN1Cc1cc(=O)n2[nH]c(-c3ccc(C(C)(C)C)cc3)nc2n1 (stereo unspecified)	none
O=c1cc(CNc2ccc(Br)cc2)nc2nc(NCc3ccccc3)[nH]n12	none
Cc1ccc(Nc2nc(N3CCCC3)nc3c2cnn3-c2ccccc2)cc1C	none
Cc1ccccc1C1=CCN(c2ncc(NS(=O)(=O)c3ccccc3Cl)cc2C(=O)O)CC1	none
Cc1ccc(NC(=O)N2CCC(n3cnc4cccnc43)CC2)c(Cl)c1	none
Cc1ccc(NC(=O)CN2CCN(Cc3ccc(F)cc3)S2(=O)=O)c(C)c1	none
Cc1ccc(C2=CC(c3ccccc3Cl)n3nc(NS(=O)(=O)c4ccccc4)nc3N2)cc1 (stereo unspecified)	FECH inh active
Cc1cc(C)c(CN2CCCN(Cc3ccc(Cl)cc3)S2(=O)=O)c(C)c1	none
COc1ccc(-c2cc3n(n2)CCC(=O)N3Cc2ccc(C(=O)NCc3cn[nH]c3C)cc2)cc1	none
COC(=O)N[C@H]1C[C@@H](C(=O)NCc2ccccc2F)N(C)C1	none
CCc1cc(Nc2ccc(N3CCOCC3)c(Cl)c2)n2ncnc2n1	none
CC(C)c1cc(=O)n2[nH]c(CNc3ccc(Br)cc3)nc2n1	FECH inh active
O=S(=O)(NCc1nc2cccnc2n1Cc1ccccc1Cl)c1ccccc1Cl	none
O=c1cc(CNc2cccc(C(F)(F)F)c2)nc2nc(NCc3ccc(Cl)cc3)[nH]n12	none
CNC(=O)c1[nH]cnc1C(=O)NC(C)C	none
O=C(c1csc(S(=O)(=O)N2CCN(c3ccccc3)CC2)c1)N1CCCCC1	none
Cc1cccc(NC(=O)Nc2c(C)nc3nc(C)[nH]n3c2=O)c1	none
Cn1cc(CN(Cc2ccc(CO)o2)C2CC2)cn1	FECH inh active
Cc1cc(NC(=O)COc2ccccc2C)n(-c2ncnc3c2cnn3-c2ccc(Cl)cc2)n1	none
CCCc1cc(=O)n2nc(N3CCCC3C(=O)NCc3ccc(OC)cc3)sc2n1 (stereo unspecified)	none
Cc1cccc(-c2nc3nc(CN4CCCCC4C)cc(=O)n3[nH]2)c1 (stereo unspecified)	FECH inh active
CCCNC(=O)C1CCC(Cn2c(=O)c3sccc3n(CC(=O)Nc3ccc(C)cc3)c2=O)CC1 (stereo unspecified)	none
Cc1nc2ncnn2c(Sc2ccc(NS(=O)(=O)c3ccc(Br)cc3)cc2)c1C	none
Cn1c(=O)n(CCOc2ccc(F)cc2)c(=O)c2cnc(-c3cccs3)nc21	none
CC(Cc1cccnc1)Nc1nc(C2CCCC2)nc2c1cnn2C (stereo unspecified)	none
CCOc1ccccc1NCc1nc2nc(C(C)C)cc(=O)n2[nH]1	none
CCN1CCN(S(=O)(=O)c2ccc(N3C(=O)CCS3(=O)=O)cc2)CC1	none
COc1cccc(C(=O)Nc2ccc(Nc3nc(C)cc(N(C)C)n3)cc2)c1OC	none
CC(C)OC(=O)c1cc(NC(=O)C2(Cn3ccnc3)CC2)ccc1Cl	none
O=C(NC1CC1)c1cc2n(n1)CCCN(C(=O)c1n[nH]c3ccccc13)C2	none

Compound activity (PubChem BioAssay)
